Bioassay records as filed in PubChem.
Hits are enriched below; roughly 27% of the tested compounds scored in any of these assays.
Cav32 inh = blocks human Cav3.2 T-type calcium channel. 100,000 compounds, 4% hits. Cav3.2-expressing cells, Fluo-4 calcium fluorescence FDSS; active compounds read low. B-score at 10 µM. O95180;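 active = single-dose well whose peak fluorescence ratio is a statistical outlier from its plate by either plate-standardised score or position-corrected B-score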
CYP2C19 activ = activators of human cytochrome P450 2C19; recombinant CYP2C19, luciferin-H EGE luminescence; active compounds read high; 0 = fully inhibited enzyme, 1 = untreated enzyme; 96,000 tested, under 10 active; activation factor at 5 µM;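 active = activation factor of at least 2 at 5 µM in the primary screen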;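 note: 0 = wells with 2.5 mM tranylcypromine and 1 = vehicle-only wells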
Target sequence (P33261 whole entry, looked up): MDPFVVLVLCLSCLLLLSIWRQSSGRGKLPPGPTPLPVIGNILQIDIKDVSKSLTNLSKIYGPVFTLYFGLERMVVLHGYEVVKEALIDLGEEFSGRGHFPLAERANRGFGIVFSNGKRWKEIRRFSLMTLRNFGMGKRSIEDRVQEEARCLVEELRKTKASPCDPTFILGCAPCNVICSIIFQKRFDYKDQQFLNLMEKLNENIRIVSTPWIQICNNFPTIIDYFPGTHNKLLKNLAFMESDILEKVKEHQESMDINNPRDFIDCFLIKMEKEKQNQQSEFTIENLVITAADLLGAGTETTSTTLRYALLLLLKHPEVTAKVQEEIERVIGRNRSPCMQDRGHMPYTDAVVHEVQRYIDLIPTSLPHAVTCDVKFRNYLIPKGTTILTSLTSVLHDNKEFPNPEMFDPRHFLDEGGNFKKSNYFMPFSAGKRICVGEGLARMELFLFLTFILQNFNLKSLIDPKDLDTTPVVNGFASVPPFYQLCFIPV
CYP2C9 activ = CYP2C9 (human) activation; recombinant CYP2C9, luciferin-H conversion, luminescence; active compounds read high; factor 1 = untreated enzyme, 0 = blocked; activation factor at 5 µM; 96,000 compounds, 1.4% hits; AID 1024;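 active = activation factor of 2 or more for CYP2C9 at a 5 µM dose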;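 note: 0 = sulfaphenazole-blocked wells and 1 = vehicle-only wells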
CYP2C9 inhib = blocks human cytochrome P450 2C9 | P11712 | 96,000 compounds, 20% hits | AID 777 | CYP2C9 Supersomes, luciferin-H conversion, luminescence | inhibition, % at 5 µM;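 active = blocking of liver enzyme CYP2C9 beyond about 50% at 5 µM, limit read from the data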
CYP2C19 inhib = inhibitors of human CYP2C19; P33261; CYP2C19 Supersomes, luciferin-H EGE luminescence, 30 min; inhibition, % at 5 µM; 96,000 compounds, 21% hits;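 active = CYP2C19 inhibition above a set limit at 5 µM in the primary screen, cut at about 50% in these data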;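 note: plate controls were negative control wells for no effect and 2.5 mM tranylcypromine positive control for full effect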
Numbers without * were called inactive; / = not tested or not shown.

SMILES	Cav32 inh	CYP2C19 activ	CYP2C9 activ	CYP2C9 inhib	CYP2C19 inhib
CS(=O)(=O)N(CC(=O)Nc1cc(Cl)ccc1Cl)c1ccccc1	-2.6	0.6	0.4	65*	36
O=C(N1CCCC1)N1CCN(c2ncnc3c(-c4ccc(Cl)cc4)nsc23)CC1	/	1.1	1.2	-16	-11
C/C(Nc1ccc(F)cc1)=C(/C#N)C(N)=O	0.37	1.2	1.2	-24	-18
COC(=O)c1cc(Br)ccc1-c1ccc(/C=N/n2nnnc2N)o1	-0.006	0.4	0.6	38	56*
O=C1c2ccc(Oc3ccc4c(c3)C(=O)N(CCCO)C4=O)cc2C(=O)N1CCCO	-1.1	0.9	1	-3	12
O=C(Nc1ccc2c(c1)OCCO2)c1cc(-c2ccccc2)nc2ccccc12	-2.5	0.8	0.6	44	24
COc1ccc(NC(=O)C2CCCN(S(=O)(=O)c3cccc4cccnc34)C2)c(OC)c1 (stereo unspecified)	0.55	0.6	1	-5	41
Cc1ccccc1Nc1nnc(SCC(=O)NC(=O)NCc2ccco2)s1	/	0.6	0.5	45	40
COc1ccccc1Nc1nc(N)nc(CN2CCC(Cc3ccccc3)CC2)n1	-5.2*	0.5	0.3	72*	50*
Cc1cc(C)nc(NCC(O)CNc2ccccc2Cl)n1 (stereo unspecified)	-0.73	/	/	/	/
COC(=O)CSc1nc(C)c(C(C)=O)cc1C#N	-0.097	1.2	1.1	-8	-19
CCOC(=O)c1sc2ccccc2c1OC(=O)c1ccccc1	-1.5	0.2	0.1	90*	85*
CCOC(=O)c1cnc(SC2CC(=O)N(c3cccc(OC)c3)C2=O)nc1N (stereo unspecified)	0.37	0.6	0.3	73*	36
CC1C(O)=C(c2nc3ccccc3[nH]2)C(=N)N1c1ccccc1 (stereo unspecified)	0.042	0.9	1	2	9
Oc1ccc(Oc2ccc3c(C(F)(F)F)cc(C(F)(F)F)nc3n2)cc1	-6.9*	1	1	2	0
O=S(=O)(c1ccc(C2=CSC3=NCCN23)cc1)N1CCOCC1	0.12	0.4	0.9	11	56*
COCCCNC(=O)c1ccc2c(c1)OCO2	/	1	1	2	0
COc1cccc(-n2nnnc2SCC(=O)Nc2nc3c(s2)CCCC3)c1	-0.93	/	/	/	/
Cc1cc(NC(=O)c2ccccc2)ncc1NC(=O)c1ccco1	0.3	0.1	0.4	56*	95*
Cc1ccc(C)c(S(=O)(=O)NCC(=O)Nc2sc3c(c2C(N)=O)CCC(C)C3)c1 (stereo unspecified)	-0.048	0.8	1	-1	15
Cc1ccc2c(Cl)cc(Cl)c(OCc3c(C)noc3C)c2n1	0.33	0.3	0.9	8	67*
COc1ccc(C2C(C(C)=O)=C(C)N=c3s/c(=C\c4ccco4)c(=O)n32)c(OC)c1 (stereo unspecified)	-1.1	0.5	0.2	78*	53*
COC(=O)c1ccc(C)c(NC(=O)C2COc3ccccc3O2)c1 (stereo unspecified)	-1.2	0.2	0.2	79*	78*
Cc1ccc(C(C)C)c(OCCCN2CC(C)OC(C)C2)c1 (stereo unspecified)	-0.23	0.2	1.2	-17	76*
CC1(C)CC(=O)C2=C(C1)c1c(ccc3ccccc13)NC2c1ccc(Br)o1 (stereo unspecified)	-1.4	0.3	0	96*	75*
SMILES	Cav32 inh	CYP2C19 activ	CYP2C9 activ	CYP2C9 inhib	CYP2C19 inhib
O=C(Cn1cnc2c(cnn2-c2ccccc2Cl)c1=O)N1CCc2ccccc21	0.46	1	1.1	-5	-5
CCn1c(COc2ccc(=O)n(-c3ccccc3)n2)nnc1SCc1cccc(OC)c1	1.1	0.8	0.5	53*	17
COc1cccc(CNC(=O)C2CCCN(S(=O)(=O)c3cnc[nH]3)C2)c1 (stereo unspecified)	1.2	0.1	0.2	77*	92*
CCOC(=O)C1=C(CNCc2ccc(C)cc2)NC(=O)NC1c1ccc(OC)cc1 (stereo unspecified)	-4.7*	0.8	0.8	24	22
CCN1CCN(S(=O)(=O)c2cc(OC)ccc2OC)CC1	0.64	0.9	1.2	-18	13
O=C(CN(c1ccc(Cl)cc1)S(=O)(=O)c1ccccc1)N1CCN(c2ccccc2)CC1	-8.1*	0	0.1	92*	97*
COc1ccccc1C(O)Cc1nc2ccccc2n1C (stereo unspecified)	-0.44	0.1	0.9	8	95*
